We go through 7 compounds from PubChem BioAssay (Tox21).

The nature of assay [1]: qHTS assay to identify small molecule antagonists of the androgen receptor (AR) signaling pathway using the MDA cell line in the presence of 0.5 nM R1881 - cell viability counter screen (AID 1259242). Further: nearly all actives have a fitted effect of over 45% in size. Further: potency means the concentration at half of the fitted maximal effect. In outline: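 MDA-kb2 cells (MMTV-luciferase, AR/GR responsive) were treated with compounds plus 0.5 nM R1881 (final) for 16 hr at 37C, 0% CO2. Viability was then read in the same wells as live-cell protease fluorescence (CellTiter-Fluor, 30 min).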
(In general: In qHTS, concentration-response curves come from the screen itself.)

Assay [2] addresses Androgen receptor (Homo sapiens) (UniProt P10275). The experiment in a line: qHTS assay to identify small molecule antagonists of the androgen receptor (AR) signaling pathway using the MDA cell line in the presence of 0.5 nM R1881 (AID 1259243). Further: nearly all actives have a fitted effect of over 50% in size. Further: potency means the concentration at half of the fitted maximal effect. In outline:
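MDA-kb2 cells (MMTV-luciferase, responsive to AR and GR) at 3,000/well, rested 5 h at 37C, 0% CO2, then given compounds plus 0.5 nM R1881 (final) for 16 hr. Luciferase read with ONE-Glo after 30 min at room temperature.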

Assay [3] is described as follows: qHTS assay to identify small molecule HDAC inhibitors (AID 1259364). Further: top concentration of the series differs between compounds; nearly all actives have a fitted effect of over 45% in size. In outline:
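Wild-type HCT-116 cells, plated overnight at 37 C, exposed to compounds 2 hr at 37 C; luminogenic HDAC-Glo substrate then added 30 min at room temperature. Luminescence reports relative endogenous class I/II HDAC activity.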

Assay [4] is described as follows: qHTS assay to identify small molecule HDAC inhibitors - cell viability counter screen (AID 1259365). Further: series mostly up to about 92 µM; nearly all actives have a fitted effect of over 50% in size. In outline:
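After overnight seeding at 1,500 cells per well, wild-type HCT-116 cultures took up compounds in DMSO for 2hr at 37 C. Viable cell content came from luminescence with CellTiter-Glo.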

Assay [5] in a line: qHTS assay to identify small molecule agonists of the sonic hedgehog signaling (Shh) pathway - cell viability counter screen (AID 1259366). Further: nearly all actives have a fitted effect of over 50% in size. Further: potency means the concentration at half of the fitted maximal effect. In outline: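 Same-well cytotoxicity read. Gli1-Luc reporter 3T3 cells; compounds 24hr, 37C/5% CO2; CellTiter-Fluor fluorescence.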
Assay [6] in a line: qHTS assay to identify small molecule antagonists of the sonic hedgehog signaling (Shh) pathway - cell viability counter screen (AID 1259367). Further: nearly all actives have a fitted effect of over 55% in size. Further: potency means the concentration at half of the fitted maximal effect. In outline: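 NIH/3T3-derived Gli1-Luc reporter cells, 2,000/well, plated 4 hr before compound addition, then stimulated with conditioned medium for 24 hr at 37C. Viability measured in the same wells by CellTiter-Fluor fluorescence, reagent added at 23 hr for 1 hr.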

Assay [7] is described as follows: qHTS assay to identify small molecule agonists of the sonic hedgehog signaling (Shh) pathway (AID 1259368; calls by dose curve;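 further: NIH/3T3-derived 3T3Gli1-Luc cells carrying a stable Gli1-driven firefly luciferase reporter; series mostly up to about 92 µM; nearly all actives have a fitted effect of over 15% in size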). In outline:
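NIH/3T3-derived 3T3Gli1-Luc cells with stably integrated Gli1-driven firefly luciferase, 2,000 cells/well, compounds added after 4 hr. Incubated 24 hr at 37C, 5% CO2; luminescence read after 30 min with luciferase reagent at room temperature.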

Assay [8] is described as follows: qHTS assay to identify small molecule antagonists of the sonic hedgehog signaling (Shh) pathway (AID 1259369; calls by dose curve; further: nearly all actives have a fitted effect of over 45% in size; further: potency means the concentration at half of the fitted maximal effect). In outline:
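NIH/3T3-derived Gli1-Luc reporter cells plated 4 h, dosed with compound, then stimulated with conditioned medium for 24 h at 37 C. Firefly luciferase luminescence read after 30 min with detection reagent at room temperature.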

In assay [9] the target is Estrogen receptor beta (Homo sapiens) (UniProt Q92731). The assay is described as follows: qHTS assay to identify small molecule antagonists of the estrogen receptor beta (ER-beta) signaling pathway (AID 1259378; active means well fitted inhibition curve with a large enough effect in the signal ratio in the repeat runs, not every such curve was filed as active; the % refers to the signal ratio; further: potency means the concentration at half of the fitted maximal effect). In outline:
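ER-beta-UAS-bla HEK293T cells in 2% charcoal-stripped FBS medium treated with compound plus 1nM final 17-beta-estradiol for 16 hr at 37C. Beta-lactamase reporter read by FRET substrate fluorescence after 2 hours at room temperature.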

Assay [10] can be described thus: qHTS assay to identify small molecule agonists of the androgen receptor (AR) signaling pathway in the presence of an antagonist - cell viability counter screen (AID 1259379). Further: nearly all actives have a fitted effect of over 25% in size. Further: potency means the concentration at half of the fitted maximal effect. In outline: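 MDA-kb2 cells (MMTV-luciferase, AR/GR), 3,000/well, 5 h attachment, then 3.0 µM nilutamide (final) and compounds at 15 concentrations. Viability by CellTiter-Fluor fluorescence after 16 h at 37 °C, 0% CO2, in the reporter wells.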

Assay [11] can be described thus: qHTS assay to identify small molecule agonists of the estrogen receptor beta (ER-beta) signaling pathway - cell viability counter screen (AID 1259380). Further: nearly all actives have a fitted effect of over 30% in size. Further: potency means the concentration at half of the fitted maximal effect. In outline:
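ER-beta-UAS-bla HEK293T cells in medium with 2% charcoal-stripped FBS, pre-incubated 6 hr, then treated 16 hr at 37C. Cytotoxicity read in the same wells by CellTiter-Glo luminescence after 30 min at room temperature.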

Assay [12] is described as follows: qHTS assay to identify small molecule antagonists of the estrogen receptor beta (ER-beta) signaling pathway - cell viability counter screen (AID 1259382). Further: nearly all actives have a fitted effect of over 55% in size. Further: potency means the concentration at half of the fitted maximal effect. In outline:
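ER-beta-UAS-bla HEK293T cells in 2% charcoal-stripped FBS medium, treated with compound plus 1 nM 17-beta-estradiol for 16 h at 37C. Viability read by CellTiter-Glo luminescence after 30 min at room temperature in the same wells.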

Assay [13] addresses Estrogen receptor (Homo sapiens) (UniProt P03372). The experiment in a line: qHTS assay to identify small molecule agonists of the estrogen receptor alpha (ER-alpha) signaling pathway in the presence of an antagonist (AID 1259383; calls by dose curve; further: top concentration of the series differs between compounds; nearly all actives have a fitted effect of over 15% in size). In outline: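 VM7Luc4E2 cells express endogenous full-length ER-alpha with an ERE-luciferase reporter and were hormone-deprived for 5 days. Compounds at 15 concentrations were added with 10.0nM ICI-182,780 for 22hr at 37C. Luminescence was read with ONE-Glo.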

Assay [14] in a line: qHTS assay to identify small molecule agonists or antagonists of the thyroid stimulating hormone receptor (TSHR) signaling pathway - wild type cell line counter screen (AID 1259384; calls by dose curve). In outline: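 Wild-type Hek293 cells, 800/well, 18 h at 37C, then compound with Ro20-1724 for 30 min RT. cAMP by HTRF (cAMP-d2/anti-cAMP cryptate), 1 h RT, fluorescence read. 15 concentrations, triplicates.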

The nature of assay [15]: qHTS assay to identify small molecule agonists of the estrogen receptor alpha (ER-alpha) signaling pathway in the presence of an antagonist - cell viability counter screen (AID 1259386).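 Further: series mostly up to about 92 µM; cells exposed to compounds for 22 h at 37 °C before the viability read; nearly all actives have a fitted effect of over 30% in size.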 In outline:
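Cell viability in VM7Luc4E2 cells (endogenous full-length ER-alpha) measured by CellTiter-Fluor fluorescence in the same wells as the luciferase screen. Cells pre-cultured 5 days in charcoal-stripped serum, then treated 22 h with compounds at 15 concentrations plus 10.0nM ICI-182,780.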

Assay [16] concerns the target Androgen receptor (Homo sapiens) (UniProt P10275). The assay is described as follows: qHTS assay to identify small molecule agonists of the androgen receptor (AR) signaling pathway in the presence of an antagonist (AID 1259381; calls by dose curve; further: nearly all actives have a fitted effect of over 15% in size). In outline:
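MDA-kb2 cells carrying MMTV-luciferase (AR/GR responsive), 3,000 cells/well, co-treated with 3.0 uM nilutamide final. Compounds at 15 concentrations, 16 hr at 37C without CO2. Luciferase luminescence read after 30 min with ONE-Glo.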

The target of assay [17] is Thyrotropin receptor (Homo sapiens) (UniProt P16473). The experiment in a line: qHTS assay to identify small molecule antagonists of the thyroid stimulating hormone receptor (TSHR) signaling pathway (AID 1259385; calls by dose curve; further: nearly all actives have a fitted effect of over 20% in size; further: potency means the concentration at half of the fitted maximal effect). In outline:
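TSHR-HEK293 cells (800/well) plated 18 h, then compounds with Ro20-1724 and TSH at 1.5 ng/mL final, 30 min at room temperature. cAMP quantified by HTRF (cAMP-d2/anti-cAMP-cryptate, 1 h); 15 concentrations in triplicate.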

In assay [18] the target is Estrogen receptor (Homo sapiens) (UniProt P03372). The experiment in a line: qHTS assay to identify small molecule antagonists of the estrogen receptor alpha (ER-alpha) signaling pathway using the BG1 cell line in the presence of 0.1 nM 17-beta-estradiol (AID 1259244). Further: nearly all actives have a fitted effect of over 50% in size. In outline: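 VM7Luc4E2 cells (endogenous full-length ER-alpha, 4×ERE-luciferase), kept 5 days in phenol red-free, charcoal-stripped FBS medium; 4,000 cells/well. Compounds added with 0.1 nM (final) 17beta-estradiol, 22 hr at 37C; luminescence read with ONE-Glo after 30 min.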
Chain of Estrogen receptor (Homo sapiens) (P03372 whole entry, looked up): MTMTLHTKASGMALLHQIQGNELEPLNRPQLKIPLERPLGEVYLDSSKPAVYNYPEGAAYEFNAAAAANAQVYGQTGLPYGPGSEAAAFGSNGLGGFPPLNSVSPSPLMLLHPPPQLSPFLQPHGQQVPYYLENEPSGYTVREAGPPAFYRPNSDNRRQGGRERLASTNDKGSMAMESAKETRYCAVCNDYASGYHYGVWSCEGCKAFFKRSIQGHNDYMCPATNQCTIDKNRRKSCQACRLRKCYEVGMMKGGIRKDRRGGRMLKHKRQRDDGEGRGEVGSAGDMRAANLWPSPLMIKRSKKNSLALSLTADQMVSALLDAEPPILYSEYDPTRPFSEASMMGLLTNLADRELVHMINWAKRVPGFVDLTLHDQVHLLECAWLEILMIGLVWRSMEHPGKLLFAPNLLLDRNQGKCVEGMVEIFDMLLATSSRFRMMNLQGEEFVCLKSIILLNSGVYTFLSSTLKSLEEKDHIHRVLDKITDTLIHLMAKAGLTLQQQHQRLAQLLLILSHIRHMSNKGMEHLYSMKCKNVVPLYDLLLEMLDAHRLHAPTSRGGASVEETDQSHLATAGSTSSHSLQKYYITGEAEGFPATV

The nature of assay [19]: qHTS assay to identify small molecule phospholipidosis (PLD) inducers (AID 1259344; active means well fitted curve in the direction sought with a large enough effect; an effect the other way counts as inactive or inconclusive). In outline: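 HepG2 cells, 900/well, treated with compound plus LipidTOX Red for 24 h at 37 C; amiodarone positive and DMSO negative controls. Fixed with paraformaldehyde/Hoechst, then high-content imaging scored LipidTOX pit count and integrated intensity per well and per cell.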
Assay [20] addresses Estrogen receptor beta (Homo sapiens) (UniProt Q92731). The experiment in a line: qHTS assay to identify small molecule agonists of the estrogen receptor beta (ER-beta) signaling pathway (AID 1259377; active means well fitted activation curve with a large enough effect in the signal ratio in the repeat runs, not every such curve was filed as active; the % refers to the signal ratio). In outline:
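Read-out: beta-lactamase FRET fluorescence. Cell line: ER-beta-UAS-bla HEK293T in 2% charcoal-stripped FBS. Exposure: 16 hr at 37C. Substrate step: 2 h at room temperature.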

Unmarked numbers belong to inactive results. Records with an inconclusive call do not appear. The source made the active and inactive calls. Unless noted, the call rests on the fitted dose curve; in most records, active means well fitted curve in the direction sought with a large enough effect in the repeat runs; inconclusive means weak or mixed curves; inactive means no such curve, though single readings can be large; an effect the other way counts as inactive or inconclusive.

Chain of Thyrotropin receptor (Homo sapiens) (P16473 whole entry, looked up): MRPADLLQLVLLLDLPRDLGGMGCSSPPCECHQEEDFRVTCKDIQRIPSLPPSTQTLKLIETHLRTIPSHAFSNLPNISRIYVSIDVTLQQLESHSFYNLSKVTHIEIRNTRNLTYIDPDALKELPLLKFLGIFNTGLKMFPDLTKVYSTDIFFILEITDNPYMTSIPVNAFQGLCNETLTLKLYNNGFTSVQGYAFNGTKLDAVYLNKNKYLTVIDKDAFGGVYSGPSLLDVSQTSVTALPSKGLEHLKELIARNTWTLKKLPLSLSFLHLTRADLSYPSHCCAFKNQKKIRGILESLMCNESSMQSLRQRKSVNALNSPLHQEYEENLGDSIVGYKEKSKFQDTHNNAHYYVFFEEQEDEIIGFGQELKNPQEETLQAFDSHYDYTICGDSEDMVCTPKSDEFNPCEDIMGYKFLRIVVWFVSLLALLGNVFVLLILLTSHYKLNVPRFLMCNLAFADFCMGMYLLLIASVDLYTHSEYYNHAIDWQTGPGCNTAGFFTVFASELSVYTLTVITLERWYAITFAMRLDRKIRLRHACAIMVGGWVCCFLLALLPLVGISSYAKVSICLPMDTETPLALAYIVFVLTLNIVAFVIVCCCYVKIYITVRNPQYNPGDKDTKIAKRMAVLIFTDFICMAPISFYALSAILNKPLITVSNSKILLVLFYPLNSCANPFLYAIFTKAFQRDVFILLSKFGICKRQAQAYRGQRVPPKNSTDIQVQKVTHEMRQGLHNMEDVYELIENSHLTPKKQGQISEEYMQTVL
Chain of Estrogen receptor beta (Homo sapiens) (Q92731 whole entry, looked up): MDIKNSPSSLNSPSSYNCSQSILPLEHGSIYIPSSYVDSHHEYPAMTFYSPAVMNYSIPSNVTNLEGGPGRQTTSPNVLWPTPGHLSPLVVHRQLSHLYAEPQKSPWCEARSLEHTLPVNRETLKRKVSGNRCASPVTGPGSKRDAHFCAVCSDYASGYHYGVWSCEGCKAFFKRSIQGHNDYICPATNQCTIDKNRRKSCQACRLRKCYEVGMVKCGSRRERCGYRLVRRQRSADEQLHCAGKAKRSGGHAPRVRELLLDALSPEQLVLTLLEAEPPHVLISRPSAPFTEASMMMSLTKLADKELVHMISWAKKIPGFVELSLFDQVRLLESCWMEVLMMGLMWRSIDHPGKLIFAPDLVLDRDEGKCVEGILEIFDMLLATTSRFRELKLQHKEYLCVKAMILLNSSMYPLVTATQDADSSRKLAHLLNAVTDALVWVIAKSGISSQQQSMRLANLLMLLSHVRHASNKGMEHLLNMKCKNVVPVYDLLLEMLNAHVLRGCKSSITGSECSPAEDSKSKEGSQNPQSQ
Chain of Androgen receptor (Homo sapiens) (P10275 whole entry, looked up): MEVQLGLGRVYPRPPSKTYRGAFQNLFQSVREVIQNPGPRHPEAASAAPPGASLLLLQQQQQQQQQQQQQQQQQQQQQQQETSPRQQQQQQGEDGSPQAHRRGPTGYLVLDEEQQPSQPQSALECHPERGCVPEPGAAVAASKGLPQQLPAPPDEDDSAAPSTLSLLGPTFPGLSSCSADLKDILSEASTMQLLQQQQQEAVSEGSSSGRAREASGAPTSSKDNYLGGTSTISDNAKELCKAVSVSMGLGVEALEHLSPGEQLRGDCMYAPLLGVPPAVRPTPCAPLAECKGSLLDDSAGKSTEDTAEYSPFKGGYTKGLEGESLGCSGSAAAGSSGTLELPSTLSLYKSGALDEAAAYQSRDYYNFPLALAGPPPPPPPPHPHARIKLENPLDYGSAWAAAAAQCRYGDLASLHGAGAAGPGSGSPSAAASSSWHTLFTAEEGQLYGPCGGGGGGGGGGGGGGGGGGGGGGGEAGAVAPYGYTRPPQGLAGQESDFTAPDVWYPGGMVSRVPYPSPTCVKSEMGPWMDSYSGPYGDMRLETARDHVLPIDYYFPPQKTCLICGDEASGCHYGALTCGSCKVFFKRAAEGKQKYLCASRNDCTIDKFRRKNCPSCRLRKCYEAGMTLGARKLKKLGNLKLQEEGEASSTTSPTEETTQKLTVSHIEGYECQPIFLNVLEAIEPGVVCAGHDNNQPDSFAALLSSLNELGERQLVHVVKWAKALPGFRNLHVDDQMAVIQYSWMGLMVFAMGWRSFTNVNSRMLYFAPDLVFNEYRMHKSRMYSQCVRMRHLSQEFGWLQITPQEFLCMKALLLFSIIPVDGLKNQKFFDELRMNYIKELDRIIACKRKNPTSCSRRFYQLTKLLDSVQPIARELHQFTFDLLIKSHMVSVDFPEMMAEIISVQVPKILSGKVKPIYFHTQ

For the compound `COCC(=O)O[C@]1(CCN(C)CCCc2nc3ccccc3[nH]2)CCc2cc(F)ccc2[C@@H]1C(C)C`, the Potency in assay [1] is 21.1 µM (active); in assay [2], 16.8 µM (active); in assay [5] it was 13.3 µM (active); in [6], 26.6 µM (active); in [8] it was 13.3 µM (active); in assay [9], 11.9 µM (active). Also, the Potency in assay [10] is 23.7 µM (active); in assay [11], 21.1 µM (active); in assay [12] it was 18.8 µM (active). Also, the Potency entry in assay [3], in assay [4], in assay [7], in assay [13] and in [15] was “inactive” throughout. In addition, the compound was called inactive in assay [14].
On to `Cc1c(C(=O)O)cccc1[N+](=O)[O-]`, for which the Potency result in assay [1], in assay [2], in [3], in assay [4], in assay [7] and in assay [10] was “inactive” throughout. For the same compound, the Potency result in [11], in assay [16], in assay [12], in [17] and in assay [15] was “inactive” throughout. For the same compound, the Potency is 55.4 µM (active) in [6] and 19.6 µM (active) in assay [8]. Further, in assay [14], the call was inactive.
As for `CCCC(O)C(O)CO` (configuration not stated), the Potency result in [1], in assay [2], in assay [3], in [4], in [5] and in assay [6] was “inactive” in each case. For the same compound, the Potency result in [7], in [8], in [9], in assay [10], in assay [16] and in assay [12] was “inactive” each time. For the same compound, the Potency entry in assay [17] and in assay [15] was “inactive” in each case. Also, the result in assay [14] was inactive.
As for `COc1cccc(OC)c1O`, the Potency result in [1], in assay [2], in assay [3], in [4], in [5] and in [6] was “inactive” throughout. The Potency entry in [7], in [8], in assay [9], in assay [10], in [11] and in [16] was “inactive” throughout. The Potency entry in [12] and in assay [17] was “inactive” throughout. Besides, the outcome in assay [14] was inactive.
Consider `CN(Cc1cc(Br)cc(Br)c1N)C1CCCCC1`, for which the Potency result in [1], in assay [18], in assay [19], in [3], in assay [4] and in [5] was “inactive” each time. Moreover, the Potency result in assay [6], in assay [7], in [8], in assay [20], in [9] and in assay [10] was “inactive” throughout. Besides, the Potency result in assay [13] and in assay [15] was “inactive” each time. Besides, in assay [14], the result was inactive. Moreover, the Potency in assay [17] was 29.8 µM (active).
Take `C=CC(=O)OCCC#N`: the Potency result in assay [1], in assay [2], in assay [3], in [4], in assay [5] and in [6] was “inactive” in each case. Besides, the Potency result in [7], in assay [8], in assay [9], in assay [10], in [12] and in [17] was “inactive” in each case. For the same compound, the Potency entry in assay [15] is “inactive”. The outcome in assay [14] was inactive.
On to `CCCCCCCCCCCCCCNCCO`, for which the Potency result in assay [1], in assay [18], in [19], in assay [3], in assay [4] and in [5] was “inactive” each time. Moreover, the Potency result in [6], in assay [7], in [8] and in assay [13] was “inactive” in each case. Also, the figures for the Potency in assay [11] and in assay [17] were 26.6 µM (active) and 23.7 µM (active), respectively. For the same compound, the compound was called inactive in [14].
